# Data from PubChem BioAssay AID1159580 (chemical genetic matrix, 2015).
# Hit rate of the full screen: of about 5,500 compounds, about 2,000 (36%) were called active. About 18% were inconclusive and are not listed. The list shows a part of the results. Unmarked numbers belong to inactive results. Cut-off read from the data, not from the text of the source: active = normalized growth mostly below about 0.91 (no sharp cut-off); inconclusive = no clear call, values can overlap the other calls; inactive = mostly above about 0.92.
# Experiment: chemical genetic growth profiling, strain panel (AID 1159580);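 note: tested at 20 µM; growth read once vehicle control cultures reached saturation at 30 °C; 1 = growth at the plate median or of vehicle wells; lower values mean less growth of the strain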
# Settings: growth OD
smiles,measurement,setting,value
COc1ccc(C(c2ccc(OC)cc2)C(Cl)(Cl)Cl)cc1,normalized growth,"S. cerevisiae deletion strains, locus YJR043C, strain POL32, stronger effect = lower value",0.987
same,normalized growth,"S. cerevisiae deletion strains, locus YJR075W, strain HOC1, stronger effect = lower value",1.01
same,normalized growth,"S. cerevisiae deletion strains, locus YKL009W, strain mrt4, stronger effect = lower value",0.949
same,normalized growth,"S. cerevisiae deletion strains, locus YKL068W, stronger effect = lower value",0.995
same,normalized growth,"S. cerevisiae deletion strains, locus YKL085W, strain MDH1 (second series), stronger effect = lower value",0.999
same,normalized growth,"S. cerevisiae deletion strains, locus YKL085W, strain MDH1, stronger effect = lower value",0.999
same,normalized growth,"S. cerevisiae deletion strains, locus YKL160W, strain elf1, stronger effect = lower value",1
same,normalized growth,"S. cerevisiae deletion strains, locus YKL190W, strain CNB1, stronger effect = lower value",1.01
same,normalized growth,"S. cerevisiae deletion strains, locus YKR001C, strain vps1, stronger effect = lower value",0.966
same,normalized growth,"S. cerevisiae deletion strains, locus YKR026C, strain gcn3, stronger effect = lower value",1.01
same,normalized growth,"S. cerevisiae deletion strains, locus YKR091W, strain srl3, stronger effect = lower value",1.02
same,normalized growth,"S. cerevisiae deletion strains, locus YLL001W, strain dnm1, stronger effect = lower value",1.01
same,normalized growth,"S. cerevisiae deletion strains, locus YLL026W, stronger effect = lower value",1.02
same,normalized growth,"S. cerevisiae deletion strains, locus YLL041C, strain sdh2, stronger effect = lower value",1.02
same,normalized growth,"S. cerevisiae deletion strains, locus YLR027C, strain aat2, stronger effect = lower value",1.02
same,normalized growth,"S. cerevisiae deletion strains, locus YLR039C, strain RIC1, stronger effect = lower value",1.01
same,normalized growth,"S. cerevisiae deletion strains, locus YLR058C, strain SHM2, stronger effect = lower value",0.994
same,normalized growth,"S. cerevisiae deletion strains, locus YLR102C, strain apc9, stronger effect = lower value",0.99
same,normalized growth,"S. cerevisiae deletion strains, locus YLR221C, strain rsa3, stronger effect = lower value",0.981
same,normalized growth,"S. cerevisiae deletion strains, locus YLR258W, strain gsy2, stronger effect = lower value",1.01
same,normalized growth,"S. cerevisiae deletion strains, locus YLR262C, strain YPT6 (second series), stronger effect = lower value",0.856 (active)
same,normalized growth,"S. cerevisiae deletion strains, locus YLR262C, strain YPT6, stronger effect = lower value",1.03
same,normalized growth,"S. cerevisiae deletion strains, locus YLR268W, strain sec22, stronger effect = lower value",0.997
same,normalized growth,"S. cerevisiae deletion strains, locus YLR320W, strain mms22, stronger effect = lower value",0.963
same,normalized growth,"S. cerevisiae deletion strains, locus YLR330W, strain CHS5, stronger effect = lower value",0.998
same,normalized growth,"S. cerevisiae deletion strains, locus YLR342W, strain FKS1 (second series), stronger effect = lower value",0.975
same,normalized growth,"S. cerevisiae deletion strains, locus YLR342W, strain FKS1, stronger effect = lower value",1.01
same,normalized growth,"S. cerevisiae deletion strains, locus YLR357W, strain rsc2, stronger effect = lower value",1.03
same,normalized growth,"S. cerevisiae deletion strains, locus YLR370C, strain arc18, stronger effect = lower value",1.01
same,normalized growth,"S. cerevisiae deletion strains, locus YLR371W, strain rom2, stronger effect = lower value",0.972
same,normalized growth,"S. cerevisiae deletion strains, locus YLR384C, strain iki3, stronger effect = lower value",0.996
same,normalized growth,"S. cerevisiae deletion strains, locus YLR418C, strain cdc73, stronger effect = lower value",0.993
same,normalized growth,"S. cerevisiae deletion strains, locus YML016C, strain PPZ1, stronger effect = lower value",0.993
same,normalized growth,"S. cerevisiae deletion strains, locus YML032C, strain rad52, stronger effect = lower value",0.975
same,normalized growth,"S. cerevisiae deletion strains, locus YML120C, strain ndi1, stronger effect = lower value",1.02
same,normalized growth,"S. cerevisiae deletion strains, locus YML124C, strain tub3, stronger effect = lower value",0.983
same,normalized growth,"S. cerevisiae deletion strains, locus YMR058W, strain fet3, stronger effect = lower value",1.01
same,normalized growth,"S. cerevisiae deletion strains, locus YMR078C, strain ctf18, stronger effect = lower value",0.988
same,normalized growth,"S. cerevisiae deletion strains, locus YMR125W, strain sto1, stronger effect = lower value",1
same,normalized growth,"S. cerevisiae deletion strains, locus YMR129W, stronger effect = lower value",1.01
same,normalized growth,"S. cerevisiae deletion strains, locus YMR205C, strain PFK2, stronger effect = lower value",0.985
same,normalized growth,"S. cerevisiae deletion strains, locus YMR223W, strain ubp8, stronger effect = lower value",0.966
same,normalized growth,"S. cerevisiae deletion strains, locus YMR231W, strain pep5, stronger effect = lower value",1
same,normalized growth,"S. cerevisiae deletion strains, locus YMR263W, strain SAP30, stronger effect = lower value",1.01
same,normalized growth,"S. cerevisiae deletion strains, locus YMR307W, strain GAS1, stronger effect = lower value",0.892
same,normalized growth,"S. cerevisiae deletion strains, locus YNL067W, strain RPL9B, stronger effect = lower value",0.999
same,normalized growth,"S. cerevisiae deletion strains, locus YNL071W, strain lat1, stronger effect = lower value",0.999
same,normalized growth,"S. cerevisiae deletion strains, locus YNL128W, strain TEP1, stronger effect = lower value",0.992
same,normalized growth,"S. cerevisiae deletion strains, locus YNL153C, strain GIM3, stronger effect = lower value",0.998
same,normalized growth,"S. cerevisiae deletion strains, locus YNL209W, strain ssb2, stronger effect = lower value",1
same,normalized growth,"S. cerevisiae deletion strains, locus YNL233W, strain BNI4, stronger effect = lower value",1
same,normalized growth,"S. cerevisiae deletion strains, locus YNL248C, strain rpa49, stronger effect = lower value",1.01
same,normalized growth,"S. cerevisiae deletion strains, locus YNL250W, strain rad50, stronger effect = lower value",0.992
same,normalized growth,"S. cerevisiae deletion strains, locus YNL271C, strain bni1, stronger effect = lower value",0.988
same,normalized growth,"S. cerevisiae deletion strains, locus YNL298W, strain CLA4, stronger effect = lower value",0.977
same,normalized growth,"S. cerevisiae deletion strains, locus YNL307C, strain MCK1, stronger effect = lower value",0.964
same,normalized growth,"S. cerevisiae deletion strains, locus YNL322C, strain KRE1 (second series), stronger effect = lower value",0.985
same,normalized growth,"S. cerevisiae deletion strains, locus YNL322C, strain KRE1, stronger effect = lower value",1.01
same,normalized growth,"S. cerevisiae deletion strains, locus YNR049C, strain mso1, stronger effect = lower value",1.01
same,normalized growth,"S. cerevisiae deletion strains, locus YNR052C, strain pop2, stronger effect = lower value",0.96
same,normalized growth,"S. cerevisiae deletion strains, locus YOL006C, strain TOP1, stronger effect = lower value",1.02
same,normalized growth,"S. cerevisiae deletion strains, locus YOL012C, strain htz1",0.957
same,normalized growth,"S. cerevisiae deletion strains, locus YOL147C, strain pex11, stronger effect = lower value",0.985
same,normalized growth,"S. cerevisiae deletion strains, locus YOR001W, strain rrp6, stronger effect = lower value",0.987
same,normalized growth,"S. cerevisiae deletion strains, locus YOR061W, strain CKA2, stronger effect = lower value",1.01
same,normalized growth,"S. cerevisiae deletion strains, locus YOR069W, strain VPS5, stronger effect = lower value",0.992
same,normalized growth,"S. cerevisiae deletion strains, locus YOR070C, strain gyp1, stronger effect = lower value",1.02
same,normalized growth,"S. cerevisiae deletion strains, locus YOR080W, strain dia2, stronger effect = lower value",1.01
same,normalized growth,"S. cerevisiae deletion strains, locus YOR083W, strain WHI5, stronger effect = lower value",1
same,normalized growth,"S. cerevisiae deletion strains, locus YOR106W, strain vam3, stronger effect = lower value",0.967
same,normalized growth,"S. cerevisiae deletion strains, locus YOR136W, strain idh2, stronger effect = lower value",0.972
same,normalized growth,"S. cerevisiae deletion strains, locus YOR144C, strain elg1, stronger effect = lower value",0.982
same,normalized growth,"S. cerevisiae deletion strains, locus YOR184W, strain ser1, stronger effect = lower value",0.962
same,normalized growth,"S. cerevisiae deletion strains, locus YOR265W, strain rbl2, stronger effect = lower value",1.01
same,normalized growth,"S. cerevisiae deletion strains, locus YOR270C, strain vph1, stronger effect = lower value",0.982
same,normalized growth,"S. cerevisiae deletion strains, locus YOR290C, strain snf2, stronger effect = lower value",0.984
same,normalized growth,"S. cerevisiae deletion strains, locus YOR316C, strain cot1, stronger effect = lower value",0.995
same,normalized growth,"S. cerevisiae deletion strains, locus YPL051W, strain arl3, stronger effect = lower value",0.978
same,normalized growth,"S. cerevisiae deletion strains, locus YPL055C, strain LGE1, stronger effect = lower value",0.996
same,normalized growth,"S. cerevisiae deletion strains, locus YPL078C, strain atp4, stronger effect = lower value",1.02
same,normalized growth,"S. cerevisiae deletion strains, locus YPL106C, strain sse1, stronger effect = lower value",1.06
same,normalized growth,"S. cerevisiae deletion strains, locus YPL240C, strain hsp82, stronger effect = lower value",1.01
same,normalized growth,"S. cerevisiae deletion strains, locus YPL241C, strain CIN2, stronger effect = lower value",1
same,normalized growth,"S. cerevisiae deletion strains, locus YPR119W, strain clb2, stronger effect = lower value",0.998
same,normalized growth,"S. cerevisiae deletion strains, locus YPR141C, strain kar3, stronger effect = lower value",0.994
same,normalized growth,"S. cerevisiae deletion strains, locus YPR163C, strain tif3, stronger effect = lower value",0.97
same,normalized growth,"S. cerevisiae deletion strains, locus YPR167C, strain met16, stronger effect = lower value",0.991
same,normalized growth,"S. cerevisiae deletion strains, strain wtn01, stronger effect = lower value",1
same,normalized growth,"S. cerevisiae strains, strain wild type, stronger effect = lower value",1
